Assay outcomes deposited in PubChem by National Center for Advancing Translational Sciences (NCATS).
D2 ag-1: HTS Assay for Allosteric Agonists of the Human D2 Dopamine Receptor: Primary Screen for Agonists | AID 485358, 2010 | HEK293 T-REx D2 cells, calcium flux agonist mode | activation, % at 2 µM | 0.53% of 340,000 active;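 active means activation over 3 SD above normal in the single-dose calcium agonist read, cut at about 30% in these data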
Target sequence (P14416 whole entry, looked up): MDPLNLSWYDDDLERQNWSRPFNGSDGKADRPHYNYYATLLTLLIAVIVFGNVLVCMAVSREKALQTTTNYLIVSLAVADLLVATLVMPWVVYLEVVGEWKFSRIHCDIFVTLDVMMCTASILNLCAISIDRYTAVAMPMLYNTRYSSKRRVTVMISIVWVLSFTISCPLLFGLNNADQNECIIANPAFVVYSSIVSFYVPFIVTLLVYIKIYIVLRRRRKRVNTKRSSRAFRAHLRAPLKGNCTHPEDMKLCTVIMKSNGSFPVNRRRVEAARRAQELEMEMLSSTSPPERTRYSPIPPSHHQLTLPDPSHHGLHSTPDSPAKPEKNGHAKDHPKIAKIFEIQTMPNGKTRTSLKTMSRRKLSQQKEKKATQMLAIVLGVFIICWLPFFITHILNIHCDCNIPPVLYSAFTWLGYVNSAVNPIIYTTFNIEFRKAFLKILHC
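HEK293 Trex D2 cells, tetracycline-induced, o/n 30 C 5% CO2; no-wash Ca dye, RT 30–90 min; 10-cycle baseline, 23 nl cpd added, kinetic Ca read 180 s; agonist hits = positive Ca response.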
D2 PAM-1: Beta-Arrestin HTS for Positive Allosteric Modulators of the Human D2 Dopamine Receptor: Potentiators | D(2) dopamine receptor (Homo sapiens), P14416 | DiscoveRx D2 beta-arrestin cells, luminescence, 90 min; 100% = 57 uM dopamine signal | 0.23% of 360,000 active | potentiation, % (test concentration not listed); in the data active means potentiation above about 50%; inconclusive means mostly about 30% to 49%
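PathHunter beta-arrestin assay in DiscoveRx D2 cells. Compounds were added with an EC20 of dopamine (50 nM final) for 90 min at 37 deg C. Luminescence was read 1 h after detection reagent, with 57 uM dopamine as the EC100 control.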
D2 ag-2: Beta-Arrestin HTS for Positive Allosteric Modulators of the Human D2 Dopamine Receptor: Agonists; DiscoveRx PathHunter D2 beta-arrestin, luminescence, 90 min; 100% = 57 uM dopamine signal; D(2) dopamine receptor (Homo sapiens), P14416; activation, % (no concentration beside the values); 0.084% of 360,000 active; AID 624465, 2012; in the data active means activation above about 40%; inconclusive means between about 15% and that limit
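DiscoveRx PathHunter D2 beta-arrestin cells (2,100/well) attached overnight, then compound-stimulated 90 min at 37 C in HBSS/10 mM HEPES/0.1% Tween-20 buffer; beta-galactosidase complementation read by luminescence after 1 h at ambient temperature. Dopamine 57 uM final (EC100) as control.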
D2 PAM-2: HTS Assay for Positive Allosteric Modulators of the Human D2 Dopamine Receptor: Primary Screen for Potentiators; HEK293 T-REx D2, calcium flux, EC20 dopamine potentiation; 0.34% of 340,000 active; potentiation, % at 10 µM;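 active means potentiation over 3 SD above the plate norm, cut at about 30% in these data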
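Using a no-wash calcium dye in inducible, force-coupled HEK293 Trex cells expressing D2, we tracked fluorescence each second for 180 s after compound, then for 180 s after EC20 dopamine to detect augmented signalling.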
D2 antag: HTS Assay for Allosteric Antagonists of the Human D2 Dopamine Receptor: Primary Screen for Antagonists; 2% of 340,000 active; inhibition, % at 10 µM; HEK293 TREx D2 cells, calcium flux, dopamine EC80; D(2) dopamine receptor (Homo sapiens), P14416; in the data active means inhibition above about 30%; inactive means below that, where a call was filed
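Inhibition of EC80 dopamine-driven calcium flux, recorded kinetically, defines activity here; cells are a tetracycline-induced HEK293 T-REx line expressing force-coupled D2.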
Each line names hits and unclear results; the compound was inactive in the other large screens. Compounds with a hit are over-represented: about 2.4% of the library has one in this group of screens.

O=C1Cc2ccccc2Sc2c(OCCN3CCCCC3)cccc21	D2 antag 80.3
COc1ccccc1N1CCN(C2CCCN(Cc3ccc(Cl)cc3)C2)CC1 (stereo not drawn)	D2 antag 37
CC(=O)NC12CC3CC(C1)CC(C(=O)N1CCN(S(=O)(=O)c4ccccc4[N+](=O)[O-])CC1)(C3)C2	D2 antag 44.6
O=C(/C=C/c1cccc([N+](=O)[O-])c1)OC1CCCCC1=O (stereo not drawn)	D2 antag 31
CC(=O)OC1C(N2CCCCC2)c2c(ccc(/C=C/C(=O)N3CCCCC3)c2O)OC1(C)C (stereo not drawn)	D2 antag 30
Cc1ccccc1-n1ncc(C(C)NC(=O)c2ccccc2)c1C (stereo not drawn)	D2 antag 36
COc1ccccc1N=c1oc2cc(O)ccc2cc1C(=O)NCC1CCCO1 (stereo not drawn)	D2 antag 36
COc1ccc(NC(=O)c2cn(-c3ccccc3)nc2-c2ccncc2)cc1	D2 antag 68.4
CCOC(=O)N1CCN(c2c(NCCc3ccc(OC)c(OC)c3)c(=O)c2=O)CC1	D2 antag 36
O=C(Nc1nnc(S(=O)(=O)N2CCCc3ccccc32)s1)c1ccc(Cl)cc1	none (no result: D2 PAM-1, D2 ag-2, D2 antag)
CC(=O)c1ccc(OCC(=O)NC(=O)NC2CCCC2)cc1	none (no result: D2 ag-1, D2 PAM-2, D2 antag)
Cc1cc(=O)oc2c(C)c(OCC(=O)N3CCN(c4ccc(F)cc4)CC3)ccc12	none
CN(c1ccc(OCC(=O)N2CCOCC2)cc1)S(=O)(=O)c1ccc(F)cc1	none
O=C(Nc1nccs1)C1CCCN(S(=O)(=O)c2cccc3cccnc23)C1 (stereo not drawn)	D2 antag 39.2
Cc1ccc(CNC(=O)CCC(=O)n2ncc3cc(C)ccc32)cc1	D2 antag 47
O=C(OCC1CCCO1)c1ccc2c(c1)N(Cc1ccccc1)C(=O)c1ccccc1S2(=O)=O (stereo not drawn)	none (no result: D2 PAM-1, D2 ag-2, D2 antag)
CC(C)(C)c1ccc(-c2noc(CCC(=O)Nc3cccnc3)n2)cc1	D2 antag 35.8
CN(C)c1ccc(CNC(=O)c2cccc(NC(=O)N3CCSc4ncccc43)c2)cc1	none (no result: D2 PAM-1, D2 ag-2, D2 antag)
Cc1ccc(CN2CCN(/N=C/c3cccn3C)CC2)c(C)c1	D2 antag 51
C#CCn1c(=NC(=O)c2ccc(S(=O)(=O)N3CCCc4ccccc43)cc2)sc2cc(S(N)(=O)=O)ccc21	D2 antag 47.5
Nc1ccccc1C(=O)NCc1ccc(Cl)cc1	D2 antag 30
CCN(CC)C(=O)C(C)OC(=O)c1ccc(O)cc1 (stereo not drawn)	D2 antag 30
CC(=O)N1CCCc2cc(S(=O)(=O)NC(C(=O)NCc3ccc(C)cc3)C(C)C)ccc21 (stereo not drawn)	D2 PAM-2 45.8
O=C(O)c1ccccc1NC(=O)N1CCOCC1	none
CCOC(=O)c1c(-c2ccccc2)oc2ccc(N(C(C)=O)S(=O)(=O)c3ccc(CC)cc3)cc12	none (no result: D2 PAM-1, D2 ag-2, D2 antag)
CCOc1ccc(NC(=O)C(=O)NCCc2ccccc2)cc1	none (no result: D2 ag-1, D2 PAM-1, D2 ag-2, D2 antag)
Cc1cccc(C(=O)Nc2cccc(OCc3cc(=O)n4ccccc4n3)c2)c1	none (no result: D2 PAM-1, D2 ag-2, D2 antag)
COc1ccc(C(=O)NCC(c2cccs2)S(=O)(=O)c2cccs2)cc1 (stereo not drawn)	none (no result: D2 ag-1, D2 PAM-1, D2 ag-2, D2 antag)
Cc1ccsc1C(=O)C1CCCN(Cc2cc(F)ccc2-n2cccn2)C1 (stereo not drawn)	D2 antag 34
Cc1ccc(NC(=O)CC2SC(=O)NC2=O)cc1 (stereo not drawn)	none
